Values joined by “and” are separate entries in the source; they are usually repeats but may differ in a detail not shown here. Equal values may be shown once.
Test: growth inhibition of CRL1545 osteosarcoma cells, cell-based, cisplatin and BGB IC20 combos (AID 1671464);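 also: cells exposed to compound for 96 hours before readout; 0% = vehicle DMSO and 100% = high DMSO killing control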
Settings: single agent, at 5 µM, stronger effect = higher value
`COc1ccccc1S(=O)(=O)Nc1ccc2c(c1)CN(C)C(=O)N2` gave an inhibition of 6.08%.
`Cc1cc(C#N)cc(C)c1Oc1nc(Nc2ccc(C#N)cc2)nc(N)c1Br` gave an inhibition of 12%.
Work on `Nc1ncn(C2OC(CO)C(O)C2O)c(=O)n1` (stereo not drawn) yielded an inhibition of 9.69%.
For `Cc1cc(C)c(Nc2ccnc(Nc3ccc(C#N)cc3)n2)c(C)c1`, the inhibition was 56.2%.
In the case of `COc1ccc(CC(N)C(=O)NC2C(CO)OC(n3cnc4c(N(C)C)ncnc43)C2O)cc1` (stereo not drawn), the inhibition is reported as 100% and 99.7%.
With `O=c1ccn(C2OC(CO)C(O)C2O)c(=O)[nH]1` (stereo not drawn) the inhibition was -21.6% and -1.48%.
For `CC=C1NC(=O)C2CSSCCC=CC(CC(=O)NC(C(C)C)C(=O)N2)OC(=O)C(C(C)C)NC1=O` (stereo not drawn), the inhibition was 97.8% and 96.3%.
For `CN(C)CC(=O)Nc1ccc2[nH]c(=O)c3ccccc3c2c1`, the inhibition was -20.3% and -21.7% and -53.8%.
For `CC1OC(n2cc(F)c(=O)[nH]c2=O)C(O)C1O` (stereo not drawn), the inhibition was -1.1%.
For `Nc1ccn(C2OC(CO)C(O)C2(F)F)c(=O)n1` (stereo not drawn), the inhibition was 87.7% and 91.1% and 81.7%.
With `Cc1cn(C2CC(N=[N+]=[N-])C(CO)O2)c(=O)[nH]c1=O` (stereo not drawn) the inhibition was -40.3% and 11.6%.
Work on `CC(C=CC(=O)NO)=CC(C)C(=O)c1ccc(N(C)C)cc1` (stereo not drawn) yielded an inhibition of 87.3%.
In the case of `NC(=S)NN=Cc1ncccc1N`, the inhibition is reported as 63.9%.
In the case of `CC(C)(C#N)c1ccc(N2C(=O)OCc3cnc4ccc(-c5cnc6ccccc6c5)cc4c32)cc1`, the inhibition is reported as 26.5%.
`CC1CN(c2c(F)c(N)c3c(=O)c(C(=O)O)cn(C4CC4)c3c2F)CC(C)N1` (stereo not drawn) gave an inhibition of 26.7%.
For `CCCCN(Cc1ccc(C(=O)NO)cc1)C(=O)Nc1ccccc1`, the inhibition was 32.4% and 24.1%.
In the case of `O=c1[nH]cnc2c1ncn2C1OC(CO)C(O)C1O` (stereo not drawn), the inhibition is reported as -40.4%.
`Cc1cc(C=CC#N)cc(C)c1Nc1ccnc(Nc2ccc(C#N)cc2)n1` gave an inhibition of -26.3%.
